38 sequences from the OligoGym collection can be followed below.
Also: reference of the scale not given here.

The target in the first test is SLC13A5. The test can be described thus: pooled miR-30 sensor sort-seq; sequence = guide strand. Conditions: shRNA.
TACACAACCTCTTCCGCTCTTG showed a sensor-assay potency score (higher = more potent) of -0.374.
As to TTTAATGAGAGCAAGAGCTGGA, the sensor-assay potency score (higher = more potent) was 0.762.
The same measure, in the same setting: the same measure for TTTAAAATTGAATCTCATGTAA: -0.532; for TTTCTTGCTCTCTAGCCCGCAG: -0.697.

Another test concerns the target SLC16A5. The description is as above. The following applies: shRNA.
As for ATGTACACGCAGTAGCCTGTGT, the sensor-assay potency score (higher = more potent) was -0.541.
With TTGAGCAGGAGTGCCAGGCTGA, the sensor-assay potency score (higher = more potent) was -0.145.
Same read-out and setting: the same measure for TTGCAGTTCAGTGAAGAAGATG: -1.64.
Same read-out and setting: next, TTGGCCTGCAGTACCGCCTTTG: -1.15; TTCTGCAGGGCGTAGAAGCTGC: -0.98.
Same read-out and setting: the same measure for TAGAAAACATAGCTAAAGTTGT: -0.585.
With TTCAGTGAAGAAGATGCCGATA, the sensor-assay potency score (higher = more potent) was -0.558.
Same read-out and setting: the same measure for TTGCTTCCCAGGACCGTCTTTG: -0.623.
The same measure, in the same setting: the same measure for TAGCTAAAGTTGTTGGTGGCGT: -0.44.
On the same count and under the same terms, next, TTGCTTGGCCTGCAGTACCGCC: -1.47; TTGCTGGCCTGGAACTCCCATT: -1.48; TAACAAAGTAACCTCCTACTTT: 0.00812.

A further test has as its target SLC17A2. Described as above. The following applies: shRNA.
Consider TCATAAATCACTGTGAACCATA, for which the sensor-assay potency score (higher = more potent) was -0.911.
Still for that read-out and setting: next, TTTTTTGCTCCAAATATCCCTG: -0.408.
Same read-out and setting: the same measure for TTATGGGGACAGCTCGTCCAGG: -1.25; for AAATTGTACAGCTTGCAGCAGC: -0.887.
With TAAACTGACCTGTCCATGCCAT, the sensor-assay potency score (higher = more potent) is -0.0582.
Sequence ATGAACAGAAATCTGGACCTTT came in with a sensor-assay potency score (higher = more potent) of 0.387.
The same measure, in the same setting: next, TTTCGCACAGTGATCAATCTGA: 0.624.
For the sequence ATTAGATAGACCTTGCTGCTGA, the sensor-assay potency score (higher = more potent) is 0.973.
Still for that read-out and setting: the same measure for TCTGATGTTAACATGGAGCAGA: -0.539; for TATGTTAGGATGATGGTGCATA: -0.486.

In a further test the target is SLC17A8. The description is as above. The following applies: shRNA.
In turn, TAAGACATCTTCTTTTTGGGAC returned a sensor-assay potency score (higher = more potent) of 0.433.
In turn, TTACTTAGACTAACCACGTTGG returned a sensor-assay potency score (higher = more potent) of -0.0532.
Take TATATTATTGTGATTTCCCTGA: the sensor-assay potency score (higher = more potent) stood at 0.059.
Sequence ATGAGGAACACATTCTGCCATT yielded a sensor-assay potency score (higher = more potent) of -1.42.
Still for that read-out and setting: next, TATGAGGAACACATTCTGCCAT: 0.122; TTTCATTGTAGTATTTCTCTGT: 0.732; TACAACGATTGTCATAACCATG: -1.63.
Same read-out and setting: next, TAAATCTATAATTTTTTCCGTA: -0.398; TTTTCCATCAACATATACGGTG: -0.405; TACGGTGCTATTGTTGACCATT: -0.977.
Still for that read-out and setting: next, TTTACTTAGACTAACCACGTTG: -0.016; TTTCCATCAACATATACGGTGC: -0.418.
